SMN2 splice up: increases expression of the SMN2 splice variant; 210,000 compounds, 2.8% hits; AID 1458; HEK293 SMN2-luciferase splicing reporter, luminescence, 30-36 h; Potency, µM (highest dose often 46.1 µM), hits mostly activators; further: nearly all actives have a fitted effect of over 55% in size
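qHTS luciferase splicing reporter: luminescence rises when SMN2 exon 7 is included in transfected HEK293 cells. Compound exposure lasted 30-36 h at 37C, with 4.5 mM final sodium butyrate as control, followed by a ONE-Glo read.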
ELG1 genotox: induces genotoxicity in HEK293T cells with luciferase-tagged ELG1 | HEK293T ELG1-luciferase reporter, luminescence, 16 h | 330,000 compounds, 1.3% hits | AID 504466 | Potency, µM (titrated, usually from 46 µM), most hits filed as activators; further: nearly all actives have a fitted effect of over 60% in size
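Genotoxic stress is detected as increased luminescence from luciferase-tagged ELG1 in HEK293T cells, measured with ONE-Glo after a 16 hr treatment at 37 °C.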
FLuc modulator: inhibits or activates purified firefly luciferase, miR-21 counter-screen; P08659; purified FLuc, Km substrates, luminescence inhibition; Potency, µM (series often up to 57.5 µM), actives largely listed as inhibitors; 360,000 compounds, 6.9% hits; further: nearly all actives have a fitted effect of over 55% in size
Target sequence (P08659 whole entry, looked up): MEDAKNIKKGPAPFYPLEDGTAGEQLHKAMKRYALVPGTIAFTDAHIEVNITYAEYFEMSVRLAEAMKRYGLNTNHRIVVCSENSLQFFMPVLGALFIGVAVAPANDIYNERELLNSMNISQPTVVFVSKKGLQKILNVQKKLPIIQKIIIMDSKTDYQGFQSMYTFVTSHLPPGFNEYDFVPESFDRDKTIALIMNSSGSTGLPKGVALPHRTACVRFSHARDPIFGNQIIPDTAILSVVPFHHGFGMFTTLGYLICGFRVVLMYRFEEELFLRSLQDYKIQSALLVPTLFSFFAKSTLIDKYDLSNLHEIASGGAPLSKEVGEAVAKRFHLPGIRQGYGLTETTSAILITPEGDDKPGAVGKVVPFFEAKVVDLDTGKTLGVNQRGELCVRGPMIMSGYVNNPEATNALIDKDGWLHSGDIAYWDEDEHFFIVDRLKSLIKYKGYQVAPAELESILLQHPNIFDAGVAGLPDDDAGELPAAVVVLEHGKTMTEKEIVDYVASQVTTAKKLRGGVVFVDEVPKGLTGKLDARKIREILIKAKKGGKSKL
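Purified P. pyralis luciferase (10nM final) with 10uM D-luciferin and 10uM ATP (Km levels) in 50mM Tris acetate pH 7.5, 10mM Mg acetate, 0.01% Tween-20, 0.05% BSA; qHTS 6-point titration, ~60 µM downward; luminescence read.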
Rab9 prom act: Rab9 promoter activation; 320,000 compounds, 2.8% hits; AID 485297; Potency, µM (series often up to 9.22 µM), actives largely listed as activators; Huh7 Rab9 promoter-luciferase reporter, luminescence, 24 h; further: nearly all actives have a fitted effect of over 60% in size
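Promoter activation is measured as luciferase luminescence in Huh7 cells stably transfected with a Rab9 promoter–luciferase construct, following 24 h compound exposure at 37 °C and 10 min reagent incubation at ambient temperature.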
ELG1 repair inh: blocks ELG1-dependent DNA repair in HEK293T cells. 330,000 compounds, 2.3% hits. Potency, µM (titrated, usually from 46.1 µM), actives largely listed as inhibitors. HEK293T ELG1-luciferase reporter, luminescence, 16 h; DNA damage induced by 5-fluorouridine; further: nearly all actives have a fitted effect of over 55% in size
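In this reporter screen, reduction of luminescence relative to DMSO vehicle indicated activity. Compounds and 5-fluorouridine were added together to 2,000 cells per well, incubated for 16 hr at 37 °C, then developed with ONE-Glo.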
NPC1 promoter act: NPC1 promoter activation; Huh7 NPC1 promoter luciferase reporter, 24 h; 320,000 compounds, 2.4% hits; Potency, µM (doses to about 9.22 µM), hits mostly activators; further: nearly all actives have a fitted effect of over 60% in size
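Luminescence read-out of NPC1 promoter-driven luciferase in stably transfected Huh7 cells; compounds delivered in DMSO and left 24 h at 37C, 5% CO2, qHTS titration format.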
ELG1 FLuc counter: luciferase inhibition in cell-free luciferin readout for ELG1 hits; Potency, µM (doses to about 46.1 µM), hits mostly inhibitors; cell-free firefly luciferase luminescence counter-screen, ViewLux; AID 624247; 350 compounds, 3% hits; shares compounds with ELG1 repair inh
ELG1-Luc inh: confirmation of human ELG1-dependent DNA repair inhibitors; shares compounds with ELG1 repair inh; 670 compounds, 68% hits; HEK293T ELG1-luciferase levels, luminescence; cells co-treated with 5-fluorouridine; Potency, µM (titrated, usually from 46.1 µM), usual class: inhibitors; AID 624248; further: nearly all actives have a fitted effect of over 55% in size
ELG1-Luc MMS: MMS-stimulated human ELG1 repair inhibition, confirmed; shares compounds with ELG1 repair inh; HEK293T luciferase-tagged ELG1 level, MMS stimulated; Potency, µM (doses to about 46.1 µM), usual class: inhibitors; 670 compounds, 53% hits; further: nearly all actives have a fitted effect of over 60% in size
ELG1 5FU viab: confirmation of ELG1 repair inhibitors: viability with 5FU. cell viability with 5-FU, ELG1-dependent repair. shares compounds with ELG1 repair inh. AID 624250. 670 tested, under 10 active. Potency, µM (highest dose often 46.1 µM), most hits filed as cytotoxic;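 further: ELG1-luc HEK293T cells cotreated with 5-fluorouridine at 10 µM final; viability measured 16 h after compound addition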
ELG1 MMS cell: confirmation of ELG1 repair inhibitors: viability with MMS; shares compounds with ELG1 repair inh; Cell viability with MMS, ELG1-dependent DNA repair; Potency, µM (doses to about 46.1 µM), most hits filed as cytotoxic; 670 compounds, 33% hits;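 further: ELG1-luc HEK293T cells co-treated with 10 µM MMS; viability read 16 h after compound addition; nearly all actives have a fitted effect of over 60% in size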
Cell viab unstim: affects unstimulated cell viability, ELG1 hit counter-screen | 900 compounds, 8% hits | shares compounds with ELG1 repair inh | Potency, µM (highest dose often 45.9 µM), actives largely listed as cytotoxic | cell viability counter-screen, unstimulated, luminescence;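 further: compound exposure lasted 16 hours before reading; nearly all actives have a fitted effect of over 55% in size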
FLuc enzyme: counter-screen for ELG1 repair inhibitors: firefly luciferase inhibition; shares compounds with ELG1 repair inh; purified firefly luciferase, luminescence counter-screen; Potency, µM (highest dose often 57.5 µM), hits mostly inhibitors; 350 compounds, 10% hits
A number is an active result; 0 = inactive; ? = inconclusive; - = no result shown; [ ] = another dose, or the depositor's remark. Shown are actives, neighbours in structure and some others; about 9.2% of the full set was active somewhere. The call rests on the fitted dose curve; in most records, active means well fitted curve in the direction sought with a large enough effect; inconclusive means small, poorly fitted or top-dose-only effect, or another doubt; inactive means no such curve, though single readings can be large; an effect the other way counts as inactive or inconclusive.

SMILES	SMN2 splice up	ELG1 genotox	FLuc modulator	Rab9 prom act	ELG1 repair inh	NPC1 promoter act	ELG1-Luc inh	ELG1-Luc MMS	ELG1 5FU viab	ELG1 MMS cell	Cell viab unstim	others
CC(C)(C)OC(=O)NCCCCCNC(=O)c1nc[nH]c1C(=O)NCCCCCNC(=O)OC(C)(C)C	-	0	-	-	2.6µM	-	6.3µM	14µM	?	28µM	16µM
COc1cccc(-c2nc(CS(=O)(=O)CC(=O)NCCc3ccccc3)c(C)o2)c1	-	0	0	0	4.6µM	0	?	0	?	0	0
O=S(=O)(c1ccc2c(c1)OCCO2)N1CCN(c2ncnc3sccc23)CC1	0	0	0	0	4.6µM	0	13µM	2µM	?	1.8µM	?
Cc1nc(-c2ccccc2)sc1C(=O)CSc1ccc(Br)cc1	0	0	0	0	0	0	-	-	-	-	-
CCc1ccc(C2c3[nH]c4ccccc4c3CCN2C(=O)c2cc(C)nn2C)cc1 (configuration not stated)	-	0	0	0	?	0	11µM	20µM	?	?	?
CCOC(=O)N1CCC(NC(=O)C2CCCN(Cc3nc(-c4ccc(CC)cc4)oc3C)C2)CC1 (configuration not stated)	-	0	0	0	2.3µM	0	7.9µM	2.5µM	0	3.2µM	?	ELG1 FLuc counter=0;FLuc enzyme=0
COC(=O)[C@]12C(=O)NC[C@H](CN1c1ccc(C(F)(F)F)cc1)N2C	-	0	-	-	0	-	-	-	-	-	-
COc1ccc(C(=O)OCCCOC(=O)c2ccc(OC)cc2OC)c(OC)c1	-	0	0	0	0	0	-	-	-	-	-
O=C(Cn1ccc2ccccc2c1=O)NCC(=O)N1CCN(c2ccc(F)cc2)CC1	-	0	0	0	0	0	-	-	-	-	-
COc1ccc(-c2cc(=O)oc3c(C)c(OC(=O)c4cccs4)ccc23)cc1	0	0	0	0	4.1µM	0	4.4µM	?	0	0	0
Cc1ccc(N2CN=c3s/c(=C\c4cccnc4)c(=O)n3C2)cc1	0	0	0	0	2.3µM	0	?	?	0	0	?	ELG1 FLuc counter=0;FLuc enzyme=0
O=C1CCc2cc(S(=O)(=O)NCCc3ccc(Cl)cc3)cc3c2N1CC3	-	0	0	0	0	0	-	-	-	-	-
O=C1CCCC(=NNC(=O)c2cc3ccccc3cc2O)C1	-	?	-	-	?	-	-	-	-	-	0
CCN(C[C@H]1N[C@@](CC)(C(=O)OC)[C@H]2C(=O)N(Cc3ccccc3)C(=O)[C@@H]12)C(=O)c1ccc(C(C)(C)C)cc1	-	0	-	-	3.7µM	-	?	7.1µM	0	?	25µM
O=C(CC1NCCNC1=O)Nc1ccccc1F (configuration not stated)	0	-	0	-	-	-	-	-	-	-	-
O=C(COC(=O)CNS(=O)(=O)c1cccc(F)c1)NCCc1ccccc1	-	0	0	0	0	0	-	-	-	-	-
O=C(/C=C/c1ccc(F)cc1)NC(=S)NNC(=O)c1cnccn1	-	0	?	0	2.3µM	0	?	20µM	0	0	0
O=C(Nc1cccc2ccccc12)/C(=C/c1ccc([N+](=O)[O-])cc1)NC(=O)c1ccccc1	0	0	0	0	0	0	-	-	-	-	-
Cc1cccc(CNC(=O)c2ccc(Cn3c(SCc4cccc(F)c4)nc4cccnc43)cc2)c1	-	-	0	-	-	-	-	-	-	-	-
COc1cccc(CC(NC(C)=O)C(=O)NC2CCN(c3nc(C)cc(C)c3C#N)CC2)c1OC (configuration not stated)	0	0	0	0	2.82µM	0	7.91µM	0	?	0	0
S=C(NCc1ccc2c(c1)OCO2)Nc1ccc(-c2nc3ccccc3[nH]2)cc1	0	0	?	0	?	0	-	-	-	-	-
Cn1cccc1/C=N\NC(=O)Cc1ccc(Br)c2ccccc12	0	0	0	0	3.7µM	0	?	7.9µM	0	7.9µM	?
COc1cccc(CN2CCN(CC(=O)NCCc3ccccc3)CC2)c1	-	0	0	0	0	0	-	-	-	-	-
Nc1ccccc1SSc1ccccc1N	-	0	11µM	0[1.84 µM]	?	0	-	-	-	-	-
CC12CCC(C(=O)N(CSC(=S)N/N=C\c3ccccc3O)C1=O)C2(C)C (configuration not stated)	0	0	?	0	?	0	-	-	-	-	-
SMILES	SMN2 splice up	ELG1 genotox	FLuc modulator	Rab9 prom act	ELG1 repair inh	NPC1 promoter act	ELG1-Luc inh	ELG1-Luc MMS	ELG1 5FU viab	ELG1 MMS cell	Cell viab unstim	others
CC(C)C[C@H](NC(=O)c1nc[nH]c1C(=O)NC1CCN(C(=O)OC(C)(C)C)CC1)C(=O)OC(C)(C)C	-	0	0	0	0	0	-	-	-	-	-
COC(=O)c1cc(=O)nc2sc3cc(OC)ccc3n12	0	0	0	0	0	0	-	-	-	-	-
CCCCCCC1(C)NC(=S)N(c2ccccc2)N1 (configuration not stated)	0	0	0	0	?	0	0	0	0	0	?
CN(C)c1ccc(/C=C/c2ccnc3ccc(F)cc23)cc1	-	-	-	-	-	-	-	-	-	-	0	ELG1 FLuc counter=0;FLuc enzyme=0.18µM
Cc1ccc(CN(C(=O)c2ccccc2F)c2ccccn2)o1	-	-	0	-	-	-	-	-	-	-	-
COc1ccc2oc(=O)c(-c3csc(/C(C#N)=C/c4ccc(F)cc4)n3)cc2c1	0	-	0	-	-	-	-	-	-	-	-
Cc1ccc(-c2cc(C(=O)NCc3cccs3)no2)cc1	0	?	0	2µM	?	?	-	-	-	-	0	ELG1 FLuc counter=0;FLuc enzyme=?
